Screening results deposited in PubChem BioAssay by Sanford-Burnham Center for Chemical Genomics.
Only some compounds are listed: those with a hit (about 4% of all), similar ones and a draw of the others.
TROY NFkB inh: inhibitors of TROY-dependent NF-kB signaling; inhibition, % at 10 µM; 360,000 tested, 0.98% active; AID 1347056; Q293 LMP1-TROYcd NF-kB luciferase reporter, 4 h;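 active = compounds whose plate-normalised and pattern-corrected inhibition of the luciferase reporter signal at the single screening dose is 50% or more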
Peg3 promoter: inhibitors of Peg3 promoter. HeLa PEG-Prom luciferase reporter, luminescence, overnight. inhibition, % at 20 µM. 360,000 tested, 1.7% active;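 active = inhibition of at least 50% at 20 µM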
TWEAK-Fn14 inh: blocks TWEAK-Fn14 interaction in a reporter cell assay; TWEAK-stimulated Fn14 reporter cells, luciferase luminescence, 8 h; inhibition, % at 10 µM; 360,000 tested, 2% active; AID 1159606; in the data active = inhibition above about 50%
KKLEB cytotox: reduces viability of KKLEB cystic fibrosis airway cells. KKLEB CF airway cells viability, ATPlite luminescence, overnight; hits give low values; cells stimulated with P. aeruginosa culture filtrate. activity change (cytotoxicity), % at 5 µM. 360,000 tested, 0.36% active. AID 602141;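 active = corrected activity change at or below -50% at 5 µM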
HIF-2a inh: blocks HIF-2a reporter activity; 786-0 RCC cells HIF-2a reporter, luciferase luminescence, overnight; inhibition, % at 18.8 µM; 360,000 tested, 0.72% active;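 active = inhibition of the luminescence signal of 40% or more relative to plate controls, in a single-dose primary screen at 18.75 µM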
CF NFkB inh: blocks PAF-induced NF-kB reporter in cystic fibrosis cells; KKLEB NF-kB-GFP reporter, GFP fluorescence overnight; inhibition, % at 5 µM; 360,000 tested, 0.86% active;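 active = at least 50% inhibition at 5 µM, scaled per plate between neutral and stimulator controls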;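 note: PAF is a Pseudomonas aeruginosa culture filtrate used as stimulus; plate controls were PAF-stimulated DMSO wells for no effect and unstimulated DMSO wells for full effect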
Numbers without * were called inactive; / = no result shown.

SMILES | TROY NFkB inh | Peg3 promoter | TWEAK-Fn14 inh | KKLEB cytotox | HIF-2a inh | CF NFkB inh
COc1cccc(NC(=S)/C(=C(\[O-])c2ccc(OC(F)F)cc2)[n+]2ccccc2)c1 | -48.3 | -75.0 | 32.3 | -17.7 | -120.2 | -12.3
Nc1cc2nc3ccccc3oc-2cc1=O | -23.1 | -36.9 | 14.1 | -0.5 | -20.3 | 53.2*
O=C(Nc1ccc(N2CCCCCC2)cc1)c1ccccc1Cl | 1.0 | -190.5 | -48.8 | -15.8 | -297.0 | 17.3
CN(CCc1ccccc1)C(c1cc2ccccc2o1)c1nnnn1C(C)(C)C (configuration not stated) | 1.5 | / | 14.5 | / | -4.7 | /
CN(C)CCNc1ncnc2c1ncn2[C@H]1CN(Cc2cccnc2)C[C@@H](CO)O1 | -2.0 | 9.2 | -2.0 | 11.7 | 1.1 | 3.9
CCOC(=O)c1c(NC(=O)CSc2nnc(-c3c[nH]c4ccccc34)n2CCOC)sc2c1CCCCC2 | 3.5 | 17.1 | 53.0* | 16.5 | -10.7 | -8.9
CCN(CC)S(=O)(=O)c1cc(NC(=O)CSc2nc3c(cc2C#N)C(=O)CC(C)(C)C3)ccc1C | 45.9 | 54.0* | 55.4* | -14.0 | 7.9 | 22.3
Cc1ccc(S(=O)(=O)NN=Cc2ccco2)cc1 | -6.9 | 5.7 | -9.7 | 11.0 | 4.0 | 1.1
CC(=O)Nc1ccc(S(=O)(=O)NCCC(=O)NCCOc2ccccc2)cc1 | 8.0 | 4.8 | 13.0 | 3.3 | 3.6 | -18.1
ClC1=C(Cl)C(Cl)=C(Cl)C1=C/C=C/c1ccccc1 | -3.9 | 106.7* | 22.6 | -93.9* | -18.5 | 90.8*
Cc1cc(C)n(-c2ccc(C(=O)Nc3ccc(C)c(S(=O)(=O)N4CCOCC4)c3)cc2)n1 | 64.2* | 34.1 | 64.5* | 4.0 | -1.7 | -11.2
NS(=O)(=O)c1ccc(CCNC(=O)CCCCCn2c(=S)[nH]c3ccc(Br)cc3c2=O)cc1 | -5.4 | 61.6* | 17.9 | -32.5 | 18.2 | 6.7
COc1ccccc1N(C)S(=O)(=O)c1ccc(C(=O)Nc2cccc(S(=O)(=O)N3CCOCC3)c2)cc1 | 32.9 | 50.1* | 49.4 | 19.9 | 10.6 | 3.2
COc1ccc(/C=N/Nc2nc3ccccc3[nH]2)c(OC)c1OC | 73.4* | -155.7 | 77.9* | 5.4 | -55.1 | -26.3
Cc1ccc(NC(=O)CSCC(=O)OC(C)C(=O)Nc2ccccc2C)cc1 (configuration not stated) | -11.0 | -20.5 | -12.7 | -1.9 | -19.8 | -18.8
COc1ccc(CN2C[C@H]3CON(C)[C@H]3C[C@H]2c2ccc(-c3ccccc3)cc2)cc1 | -5.8 | 21.8 | 3.7 | -4.0 | 9.3 | 10.8
COc1ccc(C(O)c2nc(-c3cc(F)cc(F)c3)cs2)cc1 (configuration not stated) | -19.5 | 1.2 | 11.8 | -0.8 | -18.9 | -2.8
COc1ccc(C)c2sc(NC(=O)CCS(=O)(=O)c3ccccc3)nc12 | -1.5 | 77.8* | 15.7 | -39.5 | -51.1 | 35.6
CC[N+](CC)(CC)CCOc1ccc(/C=C/c2ccccc2)cc1 | 9.6 | 10.4 | 3.9 | -12.0 | 4.1 | 52.8*
Cc1ccc2nc(Nc3ccc(Cl)cc3)c3nncn3c2c1 | 0.2 | -24.2 | -7.6 | 15.0 | -12.3 | -64.0
O=C1C=C(N(CCO)Cc2ccccc2)c2ccccc2C1=O | 5.2 | 37.8 | 37.0 | 8.7 | -10.9 | 68.1*
Cc1ccc(C(=O)N/C(=C\c2ccc(-c3cccc([N+](=O)[O-])c3)o2)C(=O)NCCCN2CCOCC2)cc1 | -25.3 | 93.7* | -24.7 | -4.9 | -4.8 | 3.8
CCC(C)C(NC(=O)CCC(=O)OCC(=O)[C@@]1(O)CCC2[C@@H]3CCC4=CC(=O)C=C[C@]4(C)C3[C@@H](O)C[C@@]21C)C(=O)O (some centres not stated) | 11.0 | 10.6 | -4.1 | 26.7 | 30.1 | 74.0*
CC(=O)c1ccc(Nc2nc(C(C)N)cs2)cc1 (configuration not stated) | -5.6 | 7.5 | -5.8 | -9.9 | -0.8 | 4.2
O=C(NCc1nc2ccccc2[nH]1)C1=C[C@H](c2csc3ccccc23)C[C@H](OCc2ccc(CO)cc2)O1 | 22.5 | 39.1 | 55.3* | 0.5 | 29.8 | -15.7
SMILES | TROY NFkB inh | Peg3 promoter | TWEAK-Fn14 inh | KKLEB cytotox | HIF-2a inh | CF NFkB inh
CCN(CC(=O)Nc1ccc(NC(C)=O)cc1)C(=O)/C=C/c1cn(-c2ccccc2)nc1-c1cccs1 | -17.6 | -1.3 | 12.3 | -1.4 | -72.1 | -20.1
Cn1c(CNC(=O)c2ccc3c(c2)OCO3)nnc1SCC(=O)Nc1ccccc1F | -23.0 | -11.4 | 1.7 | -18.6 | -27.0 | 16.3
O=C(NCCS(=O)(=O)N1CCN(c2ccccc2)CC1)c1ccc(Br)o1 | 1.4 | 1.5 | 18.1 | -9.7 | 8.7 | 31.1
COc1ccc(CC(=O)Nc2cccc(-c3nnc(-c4ccc(C)cc4)o3)c2)cc1OC | 64.2* | 111.1* | 101.9* | -1.2 | -13.4 | -20.5
Cc1cc(C(=O)N/N=C/c2ccc3c(c2)OCO3)c(C)n1-c1ccc(F)cc1 | 50.3* | -26.2 | 2.9 | -0.8 | -37.4 | -17.1
O=C(CNC(=O)c1ccc2c(c1)S(=O)(=O)N=C1CCCCCN12)Nc1ccc(F)c(F)c1 | -3.8 | -1.5 | -5.7 | 16.8 | 6.2 | -5.8
Cc1cc(=O)n2[nH]c(Nc3cccc(Cl)c3)nc2n1 | -23.4 | 0.3 | -34.5 | 0.5 | 1.9 | -25.0
O=C(NCc1cc(C(F)(F)F)cc(C(F)(F)F)c1)C1CC(c2ccc(C(F)(F)F)cc2)=NO1 (configuration not stated) | -3.6 | 13.0 | -4.0 | -17.4 | -5.7 | 25.0
COc1cc(OC)c2c(-c3ccccc3)cc(=O)oc2c1C(CCN1CCN(c2ccccc2)CC1)c1ccc(N(C)C)cc1 (configuration not stated) | -6.5 | 11.9 | 0.0 | 8.8 | 1.6 | 16.5
NC(Cc1ccc(C(F)(F)F)cc1)c1csc(Nc2ncccn2)n1 (configuration not stated) | 5.6 | 7.5 | -11.0 | -15.0 | -1.1 | 10.1
Cc1noc(C)c1NC(=O)N(C)C[C@H]1Oc2ccc(NC(=O)Nc3ccccc3)cc2C(=O)N([C@H](C)CO)C[C@@H]1C | -6.1 | -6.3 | -0.3 | -13.0 | 4.9 | -1.3
Cc1ccc(-c2nnc(NCc3nc4ccccc4[nH]3)c3ccccc23)cc1S(=O)(=O)N1CCOCC1 | 4.9 | 64.7* | 65.9* | -14.6 | -9.1 | -16.0
OC1CC2CCC(C1)N2CCCN1c2ccccc2Sc2ccc(Cl)cc21 (configuration not stated) | -6.4 | 104.8* | -4.0 | -5.1 | -17.1 | 37.5
O=C(N/N=C/c1ccc(F)cc1)c1cc(-c2ccc3c(c2)OCO3)n[nH]1 | -12.4 | 4.4 | -17.1 | 4.6 | 17.9 | -0.4
CCN(CC)S(=O)(=O)c1cc(NC(=O)CSc2nnc(N)s2)ccc1C | 11.9 | 6.8 | -4.8 | 7.4 | 6.5 | 5.0
CCc1ccc2c(c1)C1(NN=C(c3cccc4ccccc34)S1)C(=O)N2 (configuration not stated) | 0.9 | 51.4* | -17.1 | 6.2 | 9.6 | -3.0
Cc1ccc(NS(=O)(=O)c2cccc([N+](=O)[O-])c2)nc1 | -3.6 | 12.9 | 2.0 | -3.8 | -0.2 | 5.6
Cc1nn(-c2nc3ccccc3s2)c(C)c1Oc1ccccc1O | 62.3* | -314.5 | 46.9 | -1.5 | -124.1 | -4.6
CCc1cccc(C)c1NC(=S)NCCc1c(C)[nH]c2ccc(C)cc12 | -4.2 | 51.4* | -7.9 | 8.4 | 16.0 | -13.4
O=C1C=C(c2ccc3[nH]ccc3c2)C[C@@H](c2ccc(F)cc2)C1 | -38.9 | -36.2 | -12.4 | -3.0 | -68.6 | 1.5
